Compound activity from PubChem.
Shn3 3UTR inh – reduction of Shn3 3'UTR firefly luciferase signal, primary screen, Schnurri-3 inhibitor project, cell-based, Clone20 osteoblasts, set 2; Clone20 osteoblast Shn3 3'UTR firefly luciferase, 24 h; inhibition, % at 12.5 µM; actives 0.52% (n = 360,000);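 active = mean inhibition of at least 75% with every replicate also reaching 75%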;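 also: 0% = median of neutral control wells and 100% = pilot-screen positive control compound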
Gli-Sufu block – Gli-Sufu pathway antagonists, primary screen, luciferase luminescence, Sufu-KO-LIGHT cells, uHTS | Sufu-KO-LIGHT fibroblasts, Gli luciferase reporter luminescence | inhibition, % at 5 µM | actives 0.74% (n = 340,000) | AID 588413, 2011;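 active = inhibition above about 55%, limit read from the data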;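 also: 0% = DMSO-treated cells and 100% = wells with medium but no cells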
Jurkat NFkB inh – inhibitors of induced NF-kB luciferase reporter, primary screen, TCR NF-kB activation inhibitor project, cell-based, luminescence, uHTS. Jurkat, PMA/ionomycin-induced NF-kB luciferase reporter. inhibition, % at 4 µM. actives 0.53% (n = 330,000); in the data active = inhibition above about 50%
697 NFkB inh – inhibitors of PMA/ionomycin-induced NF-kB reporter, 697 cells, primary screen, B-cell NF-kB inhibitor project, cell-based, luminescence, uHTS; 697 B-cell NF-kB luciferase reporter, 16 h; inhibition, % at 4 µM; actives 0.33% (n = 330,000); in the data active = inhibition above about 35%
Mdm2-MdmX inh – inhibitors of human Mdm2-MdmX association, primary screen, cell-based, luminescence, split luciferase, SaOS-2, uHTS; SaOS-2 split-luciferase Mdm2/MdmX complementation; inhibition, % at 8 µM; actives 3% (n = 330,000);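 active = inhibition of at least 50% at 8 µM in the primary screen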
Mdm2 MdmX conf – Mdm2-MdmX complex disruptors, retested hits, confirmation, luminescence, single concentration; shares compounds with Mdm2-MdmX inh; Mdm2-MdmX binding, luminescent assay; inhibition, % at 8 µM; actives 55% (n = 10,000); in the data active = inhibition above about 40%
FLuc counter – full-length luciferase signal inhibition, confirmation, counter-screen for Mdm2/MdmX interaction inhibitor project, cell-based, single concentration, SaOS-2. shares compounds with Mdm2-MdmX inh. SaOS-2 full-length luciferase counterscreen, luminescence. inhibition, % at 8 µM. actives 77% (n = 6,200);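 active = mean inhibition at 8 µM reaching about 37%, which flags the compound as non-specific, limit read from the data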;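 also: p53-null SaOS-2 cells with luciferase driven by a doxycycline-inducible promoter; compound on cells about two nights before reading with doxycycline added after day one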
The depositor's hits bear a star; / = not tested or not shown. A selection: hits, their analogues and other compounds. The true share with any hit is near 3.8%.

SMILES | Shn3 3UTR inh | Gli-Sufu block | Jurkat NFkB inh | 697 NFkB inh | Mdm2-MdmX inh | Mdm2 MdmX conf | FLuc counter
CC(C)(C)OC(=O)NCc1ccc(NC(=O)c2nc[nH]c2C(=O)NCCCCCCNC(=O)c2[nH]cnc2C(=O)Nc2ccc(CNC(=O)OC(C)(C)C)cc2)cc1 | 31 | 12 | -3 | 2 | 8 | / | /
O=C(/C=C/c1ccco1)Nc1ccc(Oc2ccc(Cl)cc2)cc1 | 61 | -2 | 34 | -134 | 55* | 60* | 40*
CCN(c1ccccc1)S(=O)(=O)c1ccc(N2CCN(c3ccc(OC)cc3)CC2)nc1 | 40 | 24 | -9 | -21 | 3 | / | /
CC(C)N(C(=O)[C@H]1C[C@H](CC(=O)NCC23CC4CC(CC(C4)C2)C3)C(=O)N2CCc3c([nH]c4cc(-c5ccco5)ccc34)[C@]12C)C(C)C | 13 | -3 | / | 1 | 70* | 3 | /
C1CCCCCC(NCCN2CCNCC2)CCCCC1 | 12 | 6 | 23 | -27 | 97* | 93* | 23
COc1ccc(-c2nnn(CC(=O)N(Cc3ccc(F)cc3)C(C(=O)NC3CCCC3)c3ccc(F)cc3)n2)cc1 (stereo not given) | 3 | -70 | 17 | 19 | 75* | 19 | /
Cc1cc(C)n(-c2nc3nonc3nc2Nc2cccc(C)c2C)n1 | 19 | 10 | 12 | 1 | 51* | 20 | /
COc1ccc(-c2cc(C(=O)N/N=C(\C)c3cccnc3)c3ccccc3n2)c(OC)c1 | -31 | 3 | -9 | -8 | 16 | / | /
CC1CCC(NC(=O)c2cccc(S(=O)(=O)N3CCN(C)CC3)c2)CC1 (stereo not given) | -9 | -19 | -16 | -4 | 16 | / | /
CC(C)CCN(C(=S)NC(=O)C1CCCCC1)c1c(N)n(Cc2ccccc2)c(=O)[nH]c1=O | -16 | -1 | 15 | 2 | 15 | / | /
CC(C)N1C(=O)/C(=C\c2nc3ccccc3c(=O)n2-c2ccccc2)c2ccccc21 | -23 | 9 | / | / | / | / | /
O=CN/N=C/c1c(O)ccc2ccccc12 | 53 | -2 | 18 | 6 | 50* | 30 | /
COc1ccc(/C=N/NC(=O)c2ccc3ccccc3c2)cc1OS(=O)(=O)c1ccc(NC(C)=O)cc1 | 18 | 13 | 37 | 2 | 68* | 55* | 58*
Oc1[nH]c2c(Cl)cc(Cl)cc2c1N=NC(=S)NCC1CCCO1 (stereo not given) | 85 | 37 | 12 | -6 | 98* | 45* | 50*
CCc1nc(N2CCN(C(=O)CCl)CC2)c2c3c(sc2n1)CC(C)CC3 (stereo not given) | 16 | 11 | 14 | 20 | 100* | 11 | /
CC(=O)O[C@@H]1C[C@H]2C(C)(C)C(=O)C=C[C@]2(C)[C@H]2CC[C@@]3(C)[C@H](c4ccoc4)OC(=O)[C@H]4O[C@]43[C@@]21C | -4 | 2 | -27 | -142 | 98* | 71* | 34
COc1cc(-c2ccc3oc(-c4ccsc4)cc(=O)c3c2)cc(OC)c1OC | 9 | 30 | -2 | 3 | 73* | 10 | /
CCC(C)c1ccc(NC(=S)NC2CCN(Cc3ccccc3)CC2)cc1 (stereo not given) | 22 | 33 | 9 | 0 | 76* | 29 | /
CCCc1ccc(C2=Nn3c(nnc3C(C)C)SC2)cc1 | -12 | -17 | -7 | 15 | 23 | / | /
COc1ccc(C=C(NC(=O)c2ccccc2)C(=O)O)cc1OC | -24 | -25 | / | / | / | / | /
COc1ccc(-c2sc3ccccc3c2-c2ccc(OCCN(C)C)cc2)cc1 | 51 | -7 | -10 | 20 | 100* | 49* | 14
CCOC(=O)c1c(C)sc2c1N(C(=O)CCl)c1cc(Cl)ccc1S2 | 11 | -7 | 11 | -199 | 100* | 77* | 47*
COc1ccccc1-c1cc(C(F)(F)F)nc(S(=O)(=O)CCCC(=O)NCc2ccc(F)cc2)n1 | 88* | -7 | -13 | -23 | 99* | 90* | 51*
COc1cccc(/C=N/Nc2nc(Nc3ccccc3)nc(-n3nc(C)cc3C)n2)c1O | 60 | 19 | -7 | 9 | 57* | 23 | /
CN(C)CCCN(C(=O)CCSc1ccccc1)c1nc2cc3c(cc2s1)OCO3 | -21 | 12 | 10 | 13 | 53* | 38 | /
SMILES | Shn3 3UTR inh | Gli-Sufu block | Jurkat NFkB inh | 697 NFkB inh | Mdm2-MdmX inh | Mdm2 MdmX conf | FLuc counter
O=C(Nc1ccccc1C(F)(F)F)c1c(F)cccc1Cl | -4 | -2 | 3 | -21 | -23 | / | /
CCOC(=O)c1c(C)[nH]c(C(=O)N/N=C\c2ccccc2O)c1C | 54 | 48 | / | / | / | / | /
CC(C)OC(=O)CCCNc1ccc([N+](=O)[O-])cc1[N+](=O)[O-] | -12 | -4 | 1 | -10 | -3 | / | /
Cc1nc(C)c(C(=O)NCc2ccc(Cl)cc2)o1 | -21 | / | 4 | -4 | 7 | / | /
FC(F)(F)c1nc2ccccc2n2c(-c3ccc(Cl)cc3)nnc12 | -2 | 11 | 34 | -11 | 96* | 96* | 41*
COc1cc(/C=C(/C#N)c2nc3ccccc3[nH]2)ccc1OCC(=O)Nc1ccccc1C(C)C | -2 | -1 | 30 | 7 | 100* | 79* | 52*
CN(C)c1ccc(/C=N/NC(=O)c2ccc(NC(=O)c3ccccc3)cc2)cc1 | 5 | 0 | 8 | 0 | 57* | 11 | /
O=C(Nc1ccc(C(=O)N2CCOCC2)cc1)c1cnn2c(C(F)F)cc(-c3ccccc3)nc12 | 20 | 12 | -1 | 1 | 27 | / | /
COc1ccccc1CNS(=O)(=O)c1cc2c3c(c1)CCN3C(=O)CC2 | 22 | 7 | 1 | -16 | 19 | / | /
CC(=O)Nc1ccc(NC(=O)Cc2sc(-c3cccnc3)nc2-c2ccc(C)cc2)cc1 | -27 | -6 | 7 | 3 | 30 | / | /
c1csc(CNc2ncnc3ccc(-c4ccoc4)cc23)c1 | 8 | -28 | 4 | -47 | 65* | 66* | 21
CCOC(=O)CCCN1CC(O)=C(c2nc(-c3ccc(Cl)cc3)cs2)C1=N | 2 | 0 | -4 | -1 | 30 | / | /
